# Measured values published in PubChem BioAssay (EPA / NIEHS).
# Active and inactive are the calls of the source. Rule for the calls: active = hit-call score of the fitted dose curve at least 0.9, where 1 is the maximum; inactive = score below 0.9.
# Experiments:
# [1] = read-out: Interleukin-1 alpha (IL1a), IL1A (gene 3552); assay: BSK_KF3CT_IL1a: BioMAP Diversity Plus: KF3CT Assay for Interleukin-1 alpha (IL1a) Biomarker Activity (AID 2283070); conditions: primary human keratinocytes with fibroblasts; actives raise or lower the signal
# Procedure, shortened: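 Primary human keratinocyte plus foreskin fibroblast co-culture, dosed and measured at 24 h in 96-well plates. IL-1a level quantified by ELISA; bidirectional fit relative to DMSO.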
# [2] = read-out: TIMP metallopeptidase inhibitor 2 (TIMP2), TIMP2 (gene 7077); assay: BSK_KF3CT_TIMP2: BioMAP Diversity Plus: KF3CT Assay for TIMP metallopeptidase inhibitor 2 (TIMP2) Biomarker Activity (AID 2283071); conditions: primary human keratinocytes with fibroblasts; actives raise or lower the signal
# Procedure, shortened: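 Co-culture of human primary keratinocytes and foreskin fibroblasts, measured 24 h after chemical dosing. TIMP-2 quantified by ELISA and fitted in both directions relative to DMSO. Cytotoxicity checked in parallel cultures by SRB total-protein staining.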
# [3] = read-out: C-C motif chemokine 2 (Homo sapiens) (UniProt P13500); assay: BSK_KF3CT_MCP1: BioMAP Diversity Plus: KF3CT Assay for Monocyte Chemoattractant Protein 1 (MCP1/CCL2) Biomarker Activity (AID 2283073); conditions: primary human keratinocytes with fibroblasts; actives raise or lower the signal
# Procedure, shortened: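 Biomarker MCP-1 is measured by ELISA in primary human keratinocytes co-cultured with foreskin fibroblasts, 24 h after chemical treatment; DMSO serves as the negative control and activity baseline.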
# [4] = read-out: Matrix Metallopeptidase 9 (MMP9), MMP9 (gene 4318); assay: BSK_KF3CT_MMP9: BioMAP Diversity Plus: KF3CT Assay for Matrix Metallopeptidase 9 (MMP9) Biomarker Activity (AID 2283074); conditions: primary human keratinocytes with fibroblasts; actives raise or lower the signal;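 for AC50: MMP9 protein level quantified by ELISA in the co-culture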
# Procedure, shortened: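 Human keratinocyte and foreskin fibroblast co-culture exposed to chemicals for 24 h; MMP9 biomarker measured by ELISA, bidirectional fitting relative to DMSO; cytotoxicity tracked by SRB total protein staining in parallel cultures.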
# [5] = read-out: urokinase plasminogen activator (uPA), PLAU (gene 5328); assay: BSK_KF3CT_uPA: BioMAP Diversity Plus: KF3CT Assay for urokinase plasminogen activator (uPA) Biomarker Activity (AID 2283075); conditions: primary human keratinocytes with fibroblasts; actives raise or lower the signal
# Procedure, shortened: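 Primary human keratinocyte/foreskin fibroblast co-culture exposed to chemical; uPA measured by ELISA at 24 h. Bidirectional fit versus DMSO, with parallel SRB total-protein staining for cytotoxicity.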
# [6] = read-out: CD40, CD40 (gene 958); assay: BSK_LPS_CD40: BioMAP Diversity Plus: LPS Assay for CD40 Biomarker Activity (AID 2283076); conditions: primary human HUVEC with PBMC; actives raise or lower the signal
# Procedure, shortened: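 Using a multiplexed primary human co-culture (umbilical vein endothelium plus PBMC), CD40 was read by ELISA 24 h after dosing, with cytotoxicity tracked by sulforhodamine B staining of parallel cultures and activity fitted bidirectionally versus DMSO.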
# [7] = read-out: E-selectin (Homo sapiens) (UniProt P16581); assay: BSK_LPS_Eselectin: BioMAP Diversity Plus: LPS Assay for Eselectin Biomarker Activity (AID 2283077); conditions: primary human HUVEC with PBMC; actives raise or lower the signal
# Procedure, shortened: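 Dose chemical onto LPS-driven HUVEC/PBMC co-culture; after 24 h, run ELISA for E-selectin; fit up- and down-going responses relative to DMSO control.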
# [8] = read-out: Interleukin-8 (IL8), CXCL8 (gene 3576); assay: BSK_LPS_IL8: BioMAP Diversity Plus: LPS Assay for Interleukin-8 (IL8) Biomarker Activity (AID 2283078); conditions: primary human HUVEC with PBMC; actives raise or lower the signal
# Procedure, shortened: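 In this LPS system, chemical-treated human umbilical vein endothelium/PBMC co-cultures were harvested at 24 h for IL-8 ELISA.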
# [9] = BSK_LPS_SRB: Viability Assessment in the BioMAP Diversity Plus: LPS Assay (AID 2283079); conditions: primary human HUVEC with PBMC;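 note: total protein by sulforhodamine B absorbance as a cytotoxicity measure; measured one day after compound addition; fitted in both directions against DMSO so loss or gain of signal counts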
# Procedure, shortened: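 Cytotoxicity endpoint in human endothelial–PBMC co-culture: 24 h exposure, then SRB (0.1%) staining, 560 nm read.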
# [10] = read-out: Interleukin-1 alpha (IL1a), IL1A (gene 3552); assay: BSK_LPS_IL1a: BioMAP Diversity Plus: LPS Assay for Interleukin-1 alpha (IL1a) Biomarker Activity (AID 2283080); conditions: primary human HUVEC with PBMC; actives raise or lower the signal
# Procedure, shortened: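 Primary human HUVEC and PBMC co-culture stimulated with LPS is dosed and harvested at 24 h. Both increases and decreases in ELISA-measured IL-1a are scored relative to DMSO.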
# [11] = BSK_LPS_PGE2: BioMAP Diversity Plus: LPS Assay for Prostaglandin E2 (PGE2) Biomarker Activity (AID 2283082); conditions: primary human HUVEC with PBMC; actives raise or lower the signal
# Procedure, shortened: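 HUVEC plus human PBMC co-culture stimulated with LPS; secreted PGE2 quantified by ELISA 24 h after chemical dosing. Activity fitted bidirectionally against DMSO baseline; parallel SRB staining (0.1% SRB after 10% TCA fixation, 560 nm) flags overt cytotoxicity.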
# [12] = read-out: Macrophage colony-stimulating factor (MCSF), CSF1 (gene 1435); assay: BSK_LPS_MCSF: BioMAP Diversity Plus: LPS Assay for Macrophage colony-stimulating factor (MCSF) Biomarker Activity (AID 2283083); conditions: primary human HUVEC with PBMC; actives raise or lower the signal
# Procedure, shortened: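 Bidirectional fit versus DMSO of ELISA-measured M-CSF in co-cultured human umbilical vein endothelial cells and PBMC, sampled 24 h after dosing.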
# [13] = read-out: Tissue Factor, F3 (gene 2152); assay: BSK_LPS_TissueFactor: BioMAP Diversity Plus: LPS Assay for Tissue Factor Biomarker Activity (AID 2283084); conditions: primary human HUVEC with PBMC; actives raise or lower the signal
# Procedure, shortened: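 Read-out: CD142 ELISA, 24 h. System: LPS-driven human endothelial/PBMC co-culture. Analysis: up- or down-signal fitted against DMSO.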
# [14] = read-out: Tumor necrosis factor (Homo sapiens) (UniProt P01375); assay: BSK_LPS_TNFa: BioMAP Diversity Plus: LPS Assay for Tumour Necrosis Factor alpha (TNFa) Biomarker Activity (AID 2283085); conditions: primary human HUVEC with PBMC; actives raise or lower the signal;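 for AC50: TNFa protein level quantified by ELISA in the co-culture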
# Procedure, shortened: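 Human umbilical vein endothelial cells co-cultured with PBMC and stimulated with LPS. TNFa was measured by ELISA 24 h after chemical dosing, fitted bidirectionally relative to DMSO.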
# [15] = read-out: Vascular cell adhesion molecule 1 (VCAM1), VCAM1 (gene 7412); assay: BSK_LPS_VCAM1: BioMAP Diversity Plus: LPS Assay for Vascular cell adhesion molecule 1 (VCAM1) Biomarker Activity (AID 2283086); conditions: primary human HUVEC with PBMC; actives raise or lower the signal
# Procedure, shortened: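 Human umbilical vein endothelial cells co-cultured with PBMC and stimulated with LPS; VCAM-1 measured by ELISA 24 h after dosing. Bidirectional curve fitting against DMSO baseline; cytotoxicity tracked in parallel by SRB total-protein staining.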
# [16] = read-out: CD38, CD38 (gene 952); assay: BSK_SAg_CD38: BioMAP Diversity Plus: SAg Assay for CD38 Biomarker Activity (AID 2283087); conditions: primary human HUVEC with PBMC; actives raise or lower the signal
# Procedure, shortened: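 Human HUVEC plus PBMC co-culture stimulated with superantigen; CD38 measured by ELISA 24 h after chemical dosing. Fluorescence read-out, bidirectional fit against DMSO; cytotoxicity tracked in parallel by SRB and Alamar Blue.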
# [17] = read-out: CD40, CD40 (gene 958); assay: BSK_SAg_CD40: BioMAP Diversity Plus: SAg Assay for CD40 Biomarker Activity (AID 2283088); conditions: primary human HUVEC with PBMC; actives raise or lower the signal
# Procedure, shortened: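 Endpoint derived by fitting increases or decreases versus DMSO controls. CD40 is detected by fluorescence ELISA in a human vascular co-culture of endothelium and PBMC at 24 h.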
# [18] = read-out: CD69, CD69 (gene 969); assay: BSK_SAg_CD69: BioMAP Diversity Plus: SAg Assay for CD69 Biomarker Activity (AID 2283089); conditions: primary human HUVEC with PBMC; actives raise or lower the signal;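 for AC50: cell surface CD69 protein quantified by ELISA with fluorescence detection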
# Procedure, shortened: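 Values derive from bidirectional fitting relative to DMSO vehicle. Cells: umbilical vein endothelium plus peripheral blood mononuclear cells, treated 24 h before fluorescent ELISA for CD69.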
# [19] = read-out: Transforming growth factor beta 1 (TGFb1), TGFB1 (gene 7040); assay: BSK_KF3CT_TGFb1: BioMAP Diversity Plus: KF3CT Assay for Transforming growth factor beta 1 (TGFb1) Biomarker Activity (AID 2283072); conditions: primary human keratinocytes with fibroblasts; actives raise or lower the signal
# Procedure, shortened: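 Human keratinocyte/foreskin fibroblast co-culture; TGF-b1 measured by ELISA 24 h after dosing, fitted bidirectionally versus DMSO. Cytotoxicity checked in parallel cultures by total protein (SRB staining, 560 nm).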
# [20] = read-out: Monocyte Chemoattractant Protein-1 (MCP1), CCL2 (gene 6347); assay: BSK_LPS_MCP1: BioMAP Diversity Plus: LPS Assay for Monocyte Chemoattractant Protein-1 (MCP1) Biomarker Activity (AID 2283081); conditions: primary human HUVEC with PBMC; actives raise or lower the signal;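 for AC50: secreted MCP-1 protein quantified by ELISA in culture supernatant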
# Procedure, shortened: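 Values derive from bidirectional fitting against DMSO of ELISA-measured MCP-1 in a human primary endothelial and mononuclear cell co-culture, 24 h after chemical addition under LPS activation.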
# Sequence of Tumor necrosis factor (Homo sapiens) (P01375 whole entry, looked up): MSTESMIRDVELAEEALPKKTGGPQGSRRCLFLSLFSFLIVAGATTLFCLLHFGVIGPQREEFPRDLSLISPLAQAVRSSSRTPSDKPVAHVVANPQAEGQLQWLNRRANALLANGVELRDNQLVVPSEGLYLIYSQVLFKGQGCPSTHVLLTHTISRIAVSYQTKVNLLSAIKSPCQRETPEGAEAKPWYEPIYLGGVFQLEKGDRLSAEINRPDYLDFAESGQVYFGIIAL
# Sequence of E-selectin (Homo sapiens) (P16581 whole entry, looked up): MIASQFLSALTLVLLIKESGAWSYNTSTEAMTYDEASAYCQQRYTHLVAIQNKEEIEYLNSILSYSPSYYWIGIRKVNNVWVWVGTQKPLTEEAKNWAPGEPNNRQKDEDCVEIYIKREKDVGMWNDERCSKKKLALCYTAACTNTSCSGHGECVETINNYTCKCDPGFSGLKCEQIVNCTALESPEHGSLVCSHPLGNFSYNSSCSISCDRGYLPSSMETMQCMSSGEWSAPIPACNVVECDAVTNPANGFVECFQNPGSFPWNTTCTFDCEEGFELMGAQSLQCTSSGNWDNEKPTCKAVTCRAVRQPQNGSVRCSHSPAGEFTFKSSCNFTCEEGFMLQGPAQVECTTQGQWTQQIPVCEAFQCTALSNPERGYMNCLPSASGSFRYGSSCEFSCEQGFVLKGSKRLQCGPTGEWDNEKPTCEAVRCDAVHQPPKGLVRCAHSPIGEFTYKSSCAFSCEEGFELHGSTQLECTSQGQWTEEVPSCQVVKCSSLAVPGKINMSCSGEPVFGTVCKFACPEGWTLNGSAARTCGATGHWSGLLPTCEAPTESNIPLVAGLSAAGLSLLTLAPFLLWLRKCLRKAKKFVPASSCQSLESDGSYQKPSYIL
smiles,measurement,setting,value
FC(F)(F)COC(OCC(F)(F)F)OCC(F)(F)F,outcome,[1],inactive
same,outcome,[2],inactive
same,outcome,[3],inactive
same,outcome,[4],inactive
same,outcome,[5],inactive
same,outcome,[6],inactive
same,outcome,[7],inactive
same,outcome,[8],inactive
same,outcome,[9],inactive
same,outcome,[10],inactive
same,outcome,[11],inactive
same,outcome,[12],inactive
same,outcome,[13],inactive
same,outcome,[14],inactive
same,outcome,[15],inactive
same,outcome,[16],inactive
same,outcome,[17],inactive
same,outcome,[18],inactive
COc1cc(C(C)C)c2c(c1)S(=O)(=O)N(COc1cc(=O)n3cccc(OCCN4CCCCC4)c3n1)C2=O,AC50,[1],5 µM (active)
same,outcome,[19],inactive
same,AC50,[3],2.78 µM (active)
same,AC50,[4],7.75 µM (active)
same,outcome,[5],inactive
same,AC50,[6],6.39 µM (active)
same,AC50,[7],8.03 µM (active)
same,outcome,[8],inactive
same,outcome,[9],inactive
same,outcome,[10],inactive
same,outcome,[11],inactive
same,AC50,[12],5 µM (active)
same,outcome,[13],inactive
same,outcome,[14],inactive
same,AC50,[15],6.02 µM (active)
same,outcome,[16],inactive
same,AC50,[17],5 µM (active)
same,AC50,[18],5 µM (active)
CCn1nc(C)c2c1C(=O)NCC(c1ccc(O)cc1)=N2,outcome,[1],inactive
same,outcome,[2],inactive
same,outcome,[19],inactive
same,outcome,[3],inactive
same,outcome,[4],inactive
same,outcome,[5],inactive
same,outcome,[6],inactive
same,outcome,[7],inactive
same,outcome,[8],inactive
same,outcome,[9],inactive
same,outcome,[11],inactive
same,outcome,[12],inactive
same,outcome,[13],inactive
same,AC50,[14],0.78 µM (active)
same,outcome,[15],inactive
same,AC50,[16],8.91 µM (active)
same,AC50,[17],20 µM (active)
same,outcome,[18],inactive
OCc1c[nH]c2ccccc12,outcome,[1],inactive
same,outcome,[2],inactive
same,outcome,[19],inactive
same,outcome,[3],inactive
same,AC50,[4],20 µM (active)
same,outcome,[5],inactive
same,outcome,[6],inactive
same,outcome,[7],inactive
same,outcome,[8],inactive
same,outcome,[9],inactive
same,outcome,[11],inactive
same,AC50,[12],3.97 µM (active)
same,outcome,[13],inactive
same,outcome,[14],inactive
same,outcome,[15],inactive
same,outcome,[16],inactive
same,AC50,[17],20 µM (active)
same,outcome,[18],inactive
NC(N)=O,outcome,[1],inactive
same,outcome,[2],inactive
same,outcome,[19],inactive
same,outcome,[3],inactive
same,outcome,[4],inactive
same,outcome,[6],inactive
same,outcome,[7],inactive
same,outcome,[8],inactive
same,outcome,[9],inactive
same,outcome,[10],inactive
same,outcome,[20],inactive
same,outcome,[11],inactive
same,outcome,[13],inactive
same,outcome,[14],inactive
same,outcome,[15],inactive
same,outcome,[16],inactive
same,outcome,[17],inactive
same,outcome,[18],inactive
CCCCCCCCCCCCCCO,outcome,[1],inactive
same,outcome,[2],inactive
same,outcome,[19],inactive
same,outcome,[3],inactive
same,outcome,[4],inactive
same,outcome,[5],inactive
same,AC50,[6],36.6 µM (active)
same,AC50,[8],34 µM (active)
same,AC50,[9],30.7 µM (active)
same,AC50,[20],31.2 µM (active)
same,outcome,[11],inactive
same,AC50,[12],31.5 µM (active)
same,AC50,[13],33.3 µM (active)
same,outcome,[14],inactive
same,AC50,[15],29.6 µM (active)
same,AC50,[16],31.1 µM (active)
same,AC50,[17],34.1 µM (active)
same,AC50,[18],30.6 µM (active)
CCOc1ccc2[nH]cc(C(=O)NCc3ccccc3)c(=O)c2n1,outcome,[1],inactive
same,outcome,[19],inactive
same,outcome,[3],inactive
same,outcome,[4],inactive
same,outcome,[5],inactive
same,outcome,[6],inactive
same,outcome,[7],inactive
same,outcome,[8],inactive
same,outcome,[9],inactive
same,outcome,[10],inactive
same,outcome,[20],inactive
same,outcome,[11],inactive
same,outcome,[12],inactive
same,outcome,[13],inactive
same,outcome,[14],inactive
same,outcome,[15],inactive
same,outcome,[16],inactive
same,outcome,[17],inactive
same,outcome,[18],inactive
